Experimental findings from PubChem BioAssay (Tox21) are described below.

Experiment [1] deals with Thyrotropin receptor (Homo sapiens) (UniProt P16473). Nature of the experiment: qHTS assay to identify small molecule antagonists of the thyroid stimulating hormone receptor (TSHR) signaling pathway (AID 1259385; calls by dose curve; also: % is scaled to controls: 0 for no effect and ±100 for the full control effect; nearly all actives have a fitted effect of over 20% in size). Summed up:
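TSHR-HEK293 cells were plated and held 18 h at 37C/5% CO2, then given compound plus Ro20-1724 and stimulated with TSH at 1.5 ng/mL final. After 30 min at room temperature, cAMP was detected with cAMP-d2/anti-cAMP-cryptate (1 h) by fluorescence.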
Background: In qHTS, concentration-response curves come from the screen itself.

Experiment [2] in a line: qHTS assay to identify small molecule agonists of the estrogen receptor alpha (ER-alpha) signaling pathway in the presence of an antagonist - cell viability counter screen (AID 1259386).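 Also: series mostly up to about 92 µM; cells exposed to compounds for 22 h at 37 °C before the viability read; % is scaled to controls: 0 for no effect and ±100 for the full control effect; nearly all actives have a fitted effect of over 30% in size.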 Summed up:
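Cell viability in VM7Luc4E2 cells (endogenous full-length ER-alpha) measured by CellTiter-Fluor fluorescence in the same wells as the luciferase screen. Cells pre-cultured 5 days in charcoal-stripped serum, then treated 22 h with compounds at 15 concentrations plus 10.0nM ICI-182,780.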

The nature of experiment [3]: qHTS assay to identify small molecule antagonists of the progesterone receptor (PR) signaling pathway - cell viability counter screen (AID 1346798). Also: nearly all actives have a fitted effect of over 50% in size. Also: potency is read from the fitted curve at half-maximal effect. Summed up: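 Cytotoxicity read as CellTiter-Glo luminescence (30 min, room temperature) in the same wells as the beta-lactamase readout. HEK293T PR-UAS-bla cells in charcoal-stripped 2% FBS received compound and R5020, then 16 h at 37C, 5% CO2.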

A short description of experiment [4]: qHTS assay to identify small molecule agonists of the progesterone receptor (PR) signaling pathway - cell viability counter screen (AID 1346799; calls by dose curve; also: nearly all actives have a fitted effect of over 45% in size; also: potency is read from the fitted curve at half-maximal effect). Summed up: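 Cytotoxicity measured by CellTiter-Glo luminescence (30 min, RT) in the same wells as the PR beta-lactamase agonist read. Those HEK293T cells had 16 h compound treatment at 37 C in 2% charcoal-stripped FBS medium.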

Experiment [5] can be described thus: qHTS assay to identify small molecule antagonists of the TGF-beta/Smad signaling pathway - cell viability counter screen (AID 1346824). Also: % is scaled to controls: 0 for no effect and ±100 for the full control effect; nearly all actives have a fitted effect of over 50% in size. The method in brief: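 SBE-bla HEK 293T cells were plated overnight at 37 C, then given compounds in DMSO plus TGF-beta1 (added as 0.25 ng/mL solution) for 5 hr. After the bla read, CellTiter-Glo was added to the same wells and luminescence read after 30 min at room temperature.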

Experiment [6] in a line: qHTS assay to identify small molecule agonists of the TGF-beta/Smad signaling pathway - cell viability counter screen (AID 1346829). Also: nearly all actives have a fitted effect of over 45% in size. Also: potency is read from the fitted curve at half-maximal effect. The method in brief: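 CellTiter-Glo luminescence readout; SBE-bla HEK 293T cells, overnight plating, compound 5 hr at 37 C/5% CO2, then bla substrate 2 hr RT, then CellTiter-Glo 30 min RT.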
A short description of experiment [7]: qHTS assay to identify small molecule agonists of the TGF-beta/Smad signaling pathway (AID 1346859; active = well fitted activation curve with a large enough effect in the signal ratio in the repeat runs, not every such curve was filed as active; the % refers to the signal ratio; also: series mostly up to about 77 µM; % is scaled to controls: 0 for no effect and ±100 for the full control effect). Summed up: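 Fluorescence (ex 405 nm; em 460 and 530 nm) was read 2 h after LiveBLAzer FRET substrate at RT. The preceding compound treatment of overnight-plated SBE-bla HEK293T cells lasted 5 h at 37 C.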
The target of experiment [8] is Thyrotropin-releasing hormone receptor (Homo sapiens) (UniProt P34981). Nature of the experiment: qHTS assay to identify small molecule antagonists of the thyrotropin-releasing hormone receptor (TRHR) signaling pathway (AID 1346877; active = well fitted inhibition curve with a large enough effect in the repeat runs, not every such curve was filed as active; also: series mostly up to about 51 µM; % is scaled to controls: 0 for no effect and ±100 for the full control effect). The method in brief: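 TRHR-expressing HEK293 cells loaded with calcium dye for 2 h at 37 C; compounds pre-incubated 5 min at room temperature before TRH challenge at 1 nM final. Intracellular calcium fluorescence read kinetically for 3 min; 15 concentrations in triplicate.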

The target is the same in experiment [9]. Nature of the experiment: qHTS assay to identify small molecule agonists of the thyrotropin-releasing hormone receptor (TRHR) signaling pathway (AID 1346891; calls by dose curve; also: series mostly up to about 58 µM; % is scaled to controls: 0 for no effect and ±100 for the full control effect). Summed up:
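Agonist-mode intracellular calcium readout: kinetic fluorescence over 3 min at 1 s intervals after compound addition to TRHR-HEK293 cells (18 h seeded, 2 h dye-loaded at 37 C). Fifteen concentrations, triplicates.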

Experiment [10] can be described thus: Human pregnane X receptor (PXR) small molecule agonists, qHTS cell viability counter screen (AID 1346977). Also: nearly all actives have a fitted effect of over 50% in size. Also: potency is read from the fitted curve at half-maximal effect. The method in brief: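 Same-well viability read: CellTiter-Fluor added after 23 hr compound exposure, fluorescence measured 1 hr later. Cells were PXR-Luc HepG2 seeded at 2,000/well in 5% charcoal-stripped FBS medium, rested 5 hr before dosing at 37 C.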

A short description of experiment [11]: Caspase-3/7 induction in HepG2 cells by small molecules, qHTS assay (AID 1346978). Also: % is scaled to controls: 0 for no effect and ±100 for the full control effect; nearly all actives have a fitted effect of over 15% in size. The method in brief:
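Wild-type HepG2 cells (2,000/well) were settled 5 h at 37 C, 5% CO2, then exposed to compounds in DMSO for 17 h. Caspase-3/7 activity was read by luminescence 30 min after adding Caspase-Glo 3/7 reagent at room temperature.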

A short description of experiment [12]: Caspase-3/7 induction in CHO-K1 cells by small molecules, qHTS cell viability counter screen (AID 1346979). Also: nearly all actives have a fitted effect of over 35% in size. Also: potency is read from the fitted curve at half-maximal effect. The method in brief:
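Cytotoxicity counter screen: CellTiter-Fluor added to compound-treated wild-type CHO-K1 cells at 16 h (37C, 5% CO2), fluorescence measured 1 h later; same wells as caspase-3/7 measurement.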

A short description of experiment [13]: Caspase-3/7 induction in CHO-K1 cells by small molecules, qHTS assay (AID 1346980). Also: nearly all actives have a fitted effect of over 15% in size. Also: potency is read from the fitted curve at half-maximal effect. Summed up:
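Wild-type cells were seeded at 1,500 per well and settled 5 hr at 37 C, 5% CO2, then exposed to DMSO-dissolved compounds for 17 hr. Caspase-Glo 3/7 reagent was added, and luminescence was read after 30min at room temperature.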

Experiment [14] deals with Nuclear receptor subfamily 1 group I member 2 (Homo sapiens) (UniProt O75469). Nature of the experiment: Human pregnane X receptor (PXR) small molecule agonists, qHTS assay (AID 1346982). Also: nearly all actives have a fitted effect of over 35% in size. Also: potency is read from the fitted curve at half-maximal effect. As to activation: % is scaled to controls: 0 for no effect and ±100 for the full control effect. The method in brief:
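PXR-Luc HepG2 reporter cells (CYP3A4-driven luciferase) in 5% charcoal-stripped FBS medium, plated 5 h before compound addition, then treated 24 h at 37C. Luciferase read by ONE-Glo luminescence after 30 min at room temperature.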

The nature of experiment [15]: Caspase-3/7 induction in HepG2 cells by small molecules, qHTS cell viability counter screen (AID 1346981). Also: series mostly up to about 92 µM; % is scaled to controls: 0 for no effect and ±100 for the full control effect; nearly all actives have a fitted effect of over 30% in size. Summed up:
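Wild-type HepG2 cells, 2,000/well, settled 5 hr at 37 C, 5% CO2 before compound addition. Viability read by CellTiter-Fluor fluorescence, reagent added after 16 hr compound exposure, then 1 hr at 37C, in the same wells as the caspase read.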

The target in experiment [16] is Progesterone receptor (Homo sapiens) (UniProt P06401). Nature of the experiment: qHTS assay to identify small molecule antagonists of the progesterone receptor (PR) signaling pathway (AID 1346795; active = well fitted inhibition curve with a large enough effect in the signal ratio in the repeat runs, not every such curve was filed as active; the % refers to the signal ratio; also: potency is read from the fitted curve at half-maximal effect). The method in brief: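 Antagonist mode with agonist R5020 at 1 nM final and 16 hr incubation at 37C. Reporter was beta-lactamase driven by UAS in HEK293T (PR-UAS-bla), 2% charcoal-stripped serum; signal from LiveBLAzer FRET substrate, 2 hr at room temperature.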

In experiment [17] the target is Nuclear receptor subfamily 1 group I member 2 (Rattus norvegicus) (UniProt Q9R1A7). Nature of the experiment: Rat pregnane X receptor (rPXR) activation by small molecules, qHTS assay (AID 1346983). Also: % is scaled to controls: 0 for no effect and ±100 for the full control effect; nearly all actives have a fitted effect of over 20% in size. The note with it: rPXR luciferase reporter cells, One-Glo luminescence, 24 h; stronger effect = higher value. Summed up:
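Cell-based rPXR luciferase reporter assay, 2,000 cells per well, rested 5hr at 37 C before compound addition in DMSO, then 24 hr at 37 C. One-Glo reagent was added and luminescence read after 30 min at room temperature.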

Experiment [18] deals with Progesterone receptor (Homo sapiens) (UniProt P06401). Nature of the experiment: qHTS assay to identify small molecule agonists of the progesterone receptor (PR) signaling pathway (AID 1346784; calls by dose curve; also: potency is read from the fitted curve at half-maximal effect; nearly all actives have a fitted effect of over 30% in size). Summed up:
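Agonist qHTS: compounds pinned onto 3,000 PR-UAS-bla HEK 293T cells per well in charcoal-stripped serum medium, 16hr at 37C, then beta-lactamase activity measured by LiveBLAzer FRET fluorescence after 2 hours at room temperature.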

Each structure is given as a SMILES string. Values joined by “and” are separate entries in the source; they are usually repeats but may differ in a detail not shown here. Identical values can stand only once. Results filed as inconclusive are left out. The source holds several records for some structures; these can differ, active in one and inactive in another. Active and inactive are the calls of the source. Unless noted, calls follow the shape of the dose curve; as a rule, active = well fitted curve in the direction sought with a large enough effect in the repeat runs; inconclusive = weak or mixed curves; inactive = no such curve, though single readings can be large; an effect the other way counts as inactive or inconclusive.

Sequence of Nuclear receptor subfamily 1 group I member 2 (Homo sapiens) (O75469 whole entry, looked up): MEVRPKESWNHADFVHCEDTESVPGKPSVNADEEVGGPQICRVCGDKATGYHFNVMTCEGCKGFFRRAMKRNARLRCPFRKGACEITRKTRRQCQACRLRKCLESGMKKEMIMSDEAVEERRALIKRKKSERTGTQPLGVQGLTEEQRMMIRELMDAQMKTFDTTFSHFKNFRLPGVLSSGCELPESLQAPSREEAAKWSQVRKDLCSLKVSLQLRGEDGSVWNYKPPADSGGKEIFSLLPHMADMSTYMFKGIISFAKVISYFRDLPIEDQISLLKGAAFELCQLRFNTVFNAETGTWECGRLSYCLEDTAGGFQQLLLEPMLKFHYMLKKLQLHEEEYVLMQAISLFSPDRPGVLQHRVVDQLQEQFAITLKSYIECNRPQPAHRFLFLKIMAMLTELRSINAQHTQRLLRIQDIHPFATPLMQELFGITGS
Sequence of Thyrotropin receptor (Homo sapiens) (P16473 whole entry, looked up): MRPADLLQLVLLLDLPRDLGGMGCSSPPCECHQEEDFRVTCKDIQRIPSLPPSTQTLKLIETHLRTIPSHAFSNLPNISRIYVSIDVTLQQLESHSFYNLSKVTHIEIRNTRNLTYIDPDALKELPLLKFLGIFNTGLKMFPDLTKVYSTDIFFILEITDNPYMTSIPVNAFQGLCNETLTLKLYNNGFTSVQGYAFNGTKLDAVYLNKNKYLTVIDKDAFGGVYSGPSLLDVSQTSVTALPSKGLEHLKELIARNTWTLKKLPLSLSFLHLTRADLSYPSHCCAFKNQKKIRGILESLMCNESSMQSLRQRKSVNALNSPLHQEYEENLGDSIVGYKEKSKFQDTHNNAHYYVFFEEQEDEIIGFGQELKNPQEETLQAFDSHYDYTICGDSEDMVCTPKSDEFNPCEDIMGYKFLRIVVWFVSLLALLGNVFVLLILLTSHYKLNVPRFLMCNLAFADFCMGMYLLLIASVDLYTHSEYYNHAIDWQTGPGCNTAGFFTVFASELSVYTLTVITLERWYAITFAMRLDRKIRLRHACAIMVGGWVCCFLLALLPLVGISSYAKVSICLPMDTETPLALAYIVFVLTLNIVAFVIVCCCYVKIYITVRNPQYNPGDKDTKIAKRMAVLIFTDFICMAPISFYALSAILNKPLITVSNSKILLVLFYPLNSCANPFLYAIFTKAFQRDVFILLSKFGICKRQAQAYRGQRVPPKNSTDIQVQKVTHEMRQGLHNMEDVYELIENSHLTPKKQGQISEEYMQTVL
Sequence of Progesterone receptor (Homo sapiens) (P06401 whole entry, looked up): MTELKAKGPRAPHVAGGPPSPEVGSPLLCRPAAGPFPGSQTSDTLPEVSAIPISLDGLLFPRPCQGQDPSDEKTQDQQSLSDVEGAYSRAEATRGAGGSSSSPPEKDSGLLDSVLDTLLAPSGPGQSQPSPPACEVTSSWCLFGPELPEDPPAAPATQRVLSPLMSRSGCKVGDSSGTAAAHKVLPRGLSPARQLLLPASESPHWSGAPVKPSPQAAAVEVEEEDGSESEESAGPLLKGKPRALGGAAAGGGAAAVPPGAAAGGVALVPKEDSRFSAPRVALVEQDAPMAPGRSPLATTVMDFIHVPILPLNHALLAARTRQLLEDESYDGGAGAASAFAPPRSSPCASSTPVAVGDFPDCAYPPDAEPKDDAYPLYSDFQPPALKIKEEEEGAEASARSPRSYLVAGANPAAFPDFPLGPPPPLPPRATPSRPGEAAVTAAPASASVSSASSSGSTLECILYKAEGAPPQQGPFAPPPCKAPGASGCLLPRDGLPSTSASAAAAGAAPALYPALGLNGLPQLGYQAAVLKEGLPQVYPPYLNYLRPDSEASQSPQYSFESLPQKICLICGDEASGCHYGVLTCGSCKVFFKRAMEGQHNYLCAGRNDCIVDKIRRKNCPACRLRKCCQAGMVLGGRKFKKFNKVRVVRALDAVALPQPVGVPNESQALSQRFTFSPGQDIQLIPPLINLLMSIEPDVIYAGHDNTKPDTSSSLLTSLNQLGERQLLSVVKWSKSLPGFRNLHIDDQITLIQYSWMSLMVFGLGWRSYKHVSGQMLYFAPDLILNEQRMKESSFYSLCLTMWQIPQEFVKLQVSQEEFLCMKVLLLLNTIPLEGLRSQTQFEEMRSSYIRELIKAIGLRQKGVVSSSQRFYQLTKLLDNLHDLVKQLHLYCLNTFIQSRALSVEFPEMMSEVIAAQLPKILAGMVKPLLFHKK
Sequence of Thyrotropin-releasing hormone receptor (Homo sapiens) (P34981 whole entry, looked up): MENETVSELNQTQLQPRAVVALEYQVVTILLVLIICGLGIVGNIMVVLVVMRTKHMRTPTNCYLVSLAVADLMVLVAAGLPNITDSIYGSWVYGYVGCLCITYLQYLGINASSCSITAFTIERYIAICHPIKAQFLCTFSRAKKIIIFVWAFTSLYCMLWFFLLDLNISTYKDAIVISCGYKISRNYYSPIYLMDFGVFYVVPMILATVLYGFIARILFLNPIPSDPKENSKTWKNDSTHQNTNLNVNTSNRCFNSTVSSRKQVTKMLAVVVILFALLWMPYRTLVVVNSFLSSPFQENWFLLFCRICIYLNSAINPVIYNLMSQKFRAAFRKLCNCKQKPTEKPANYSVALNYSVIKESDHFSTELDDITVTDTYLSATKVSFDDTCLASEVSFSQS
Sequence of Nuclear receptor subfamily 1 group I member 2 (Rattus norvegicus) (Q9R1A7 whole entry, looked up): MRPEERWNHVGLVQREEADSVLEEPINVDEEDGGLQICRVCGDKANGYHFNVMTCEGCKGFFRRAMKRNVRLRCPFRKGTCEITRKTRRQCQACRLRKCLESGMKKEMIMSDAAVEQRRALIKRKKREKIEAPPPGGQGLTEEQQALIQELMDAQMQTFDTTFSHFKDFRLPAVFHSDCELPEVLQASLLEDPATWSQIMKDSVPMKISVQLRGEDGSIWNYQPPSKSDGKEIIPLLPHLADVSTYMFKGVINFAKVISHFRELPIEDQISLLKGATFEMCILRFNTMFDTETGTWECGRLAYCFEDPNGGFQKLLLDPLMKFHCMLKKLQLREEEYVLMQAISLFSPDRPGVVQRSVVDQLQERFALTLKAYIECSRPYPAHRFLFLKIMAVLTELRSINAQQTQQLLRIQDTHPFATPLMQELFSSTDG

Regarding `Cc1cccc(N)c1N`, the result in experiment [1] and in experiment [7] was inactive. Also, the Potency entry in experiment [2], in experiment [3], in experiment [4], in experiment [5], in experiment [6] and in experiment [8] was “inactive” in each case. In addition, the Potency result in experiment [9], in [10], in [11], in [12] and in experiment [13] was “inactive” each time. In addition, the Potency in experiment [14] is 26.4 µM (active) and 54.5 µM (active).

As to `CCCCC(CC)COC(=O)Cl` (centres undefined), the result in experiment [1] and in experiment [7] was inactive. Moreover, the Potency entry in experiment [2], in experiment [3], in experiment [4], in [5], in experiment [6] and in experiment [8] was “inactive” throughout. Further, the Potency entry in experiment [9], in experiment [10], in experiment [12], in experiment [13], in experiment [15] and in experiment [14] was “inactive” in each case.

In the case of `Oc1cc(Cl)ccc1Oc1ccc(Cl)cc1Cl`, the Potency in experiment [16] is 13.3 µM (active); in [3] it was 31.4 µM (active); in experiment [4] it was 31.4 µM (active) and inactive; in experiment [6] it was 39.8 µM (active) and inactive; in experiment [10], 31.4 µM (active) and 29.8 µM (active); in experiment [12], 28.8 µM (active) and 26.6 µM (active). Besides, the Potency in experiment [13] was 59.1 µM (active) and inactive. The Potency entry in experiment [5] is “inactive”. Moreover, in experiment [7], the compound was classed as inactive. In addition, the max activation in experiment [17] is -0.85% (inactive).

Turning to `C[C@]12CCC(=O)C[C@@H]1CC[C@@H]1[C@@H]2CC[C@]2(C)[C@@H](O)CC[C@@H]12`, the Potency entry in experiment [2], in [5], in experiment [6], in experiment [10], in experiment [11] and in [13] was “inactive” each time. Also, the Potency result in experiment [15] is “inactive”. In addition, the Potency in experiment [18] was 3.03 µM (active) and 1.94 µM (active); in [4], 48 µM (active). In experiment [7], the call was inactive. The max activation in experiment [17] was -5.43% (inactive).

In the case of `COP(=S)(OC)Oc1ccc([N+](=O)[O-])cc1`, the outcome in [1] and in experiment [7] was inactive. For the same compound, the Potency result was “inactive and 24.3 µM (active)” in experiment [16]; 68.7 µM (active) and inactive in [12]. In addition, the Potency entry in [3], in [4], in experiment [5], in [6], in experiment [8] and in [9] was “inactive” throughout. Moreover, the Potency result in experiment [10], in experiment [11], in experiment [13], in [15] and in experiment [14] was “inactive” throughout.

On to `Clc1nc(Cl)nc(Cl)n1`, for which the Potency entry in experiment [2], in experiment [16], in experiment [3], in experiment [4], in experiment [5] and in experiment [6] was “inactive” throughout. In addition, the Potency result in experiment [8], in experiment [9], in experiment [10], in experiment [11], in experiment [12] and in experiment [13] was “inactive” in each case. For the same compound, the Potency result in experiment [15] and in [14] was “inactive” each time. Further, the result in experiment [7] was inactive.
